Screening data as filed in PubChem.
TbPYK inhibitor: inhibitors of Trypanosoma brucei pyruvate kinase. Q57TT1. TbPYK enzyme, Kinase-Glo Plus ATP luminescence, 45 min. Potency, µM (highest dose often 76.8 µM), inactives show at the top dose activity, negative = inhibition, hits mostly inhibitors. 0.12% of 410,000 active. AID 624173; further: nearly all actives have a fitted effect of over 50% in size
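Glycolytic pyruvate kinase of T. brucei was incubated with substrate, test compound and 130 uM ADP for 45 minutes at room temperature. Luminescent Kinase-Glo Plus signal was measured after 10 minutes.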
AMA1 RON2 block: AMA1-RON2 (P. falciparum) interaction inhibition. 0.2% of 360,000 active. AlphaScreen AMA1-biotinylated RON2 peptide binding. AID 720542. Potency, µM (titrated, usually from 58.2 µM), inactives show at the top dose activity change, negative = inhibition, usual class: inhibitors;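 further: 0% = vehicle wells and -100% = peptide control; nearly all actives have a fitted effect of over 45% in size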
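AMA1 (3D7) with his tag at 25 nM final met compounds first, then biotinylated RON2 peptide at 25 nM; detection used donor plus acceptor beads, 10 µg/mL apiece, read by AlphaScreen after 30 min at room temperature.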
LmPK inhibitor: LmPK (Leishmania mexicana) enzyme inhibition; purified LmPK, Kinase-Glo ATP luminescence, 1 h; Potency, µM (doses to about 57.5 µM), inactives show at the top dose activity change, negative = inhibition, most hits filed as inhibitors; 0.37% of 290,000 active
Target sequence (Q27686 whole entry, looked up): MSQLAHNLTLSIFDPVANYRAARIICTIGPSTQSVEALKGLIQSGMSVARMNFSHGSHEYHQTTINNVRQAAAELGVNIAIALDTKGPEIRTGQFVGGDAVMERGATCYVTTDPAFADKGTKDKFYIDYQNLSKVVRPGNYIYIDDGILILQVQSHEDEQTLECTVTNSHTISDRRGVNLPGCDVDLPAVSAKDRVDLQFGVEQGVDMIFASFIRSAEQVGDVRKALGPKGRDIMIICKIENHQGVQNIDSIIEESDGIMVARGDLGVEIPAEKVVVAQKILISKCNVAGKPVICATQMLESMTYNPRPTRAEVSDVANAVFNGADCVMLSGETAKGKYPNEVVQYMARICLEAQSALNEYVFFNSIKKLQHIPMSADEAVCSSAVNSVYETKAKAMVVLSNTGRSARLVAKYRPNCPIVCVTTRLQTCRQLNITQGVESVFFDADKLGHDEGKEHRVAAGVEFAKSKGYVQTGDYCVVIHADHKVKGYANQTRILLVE
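Kinase-Glo luminescence read after 1 h RT reaction of 0.1 nM LmPK with 0.5 mM PEP and 0.1 mM ADP. Activity scaled between uninhibited and enzyme-free controls.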
RE007 growth inh: less growth of the S. pombe RE007 Vpr strain; AID 651644; 0.21% of 360,000 active; Potency, µM (highest dose often 92.2 µM), without a hit: at the top dose activity change, negative = less growth, hits mostly inhibitors; S. pombe RE007 Vpr strain, BacTiter-Glo ATP luminescence, 24 h; active means well fitted falling curve with a large enough effect; inconclusive means small, poorly fitted or top-dose-only effect; inactive means no such curve, though single readings can be large or run the other way; further: nearly all actives have a fitted effect of over 50% in size
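Fission yeast RE007 carrying one integrated HIV-1 vpr copy, seeded at OD 0.01 in PMG+AL medium with 23 nL pinned compound. Grown 24 h at 30 degrees; viability read by BacTiter-Glo luminescence after 5 min.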
An asterisk follows results filed as active; ? = inconclusive; nt = no result given; [ ] = remark or other dose. Most compounds without a hit are left out; they make up all but 0.68% or so of the library. Unless noted, the call rests on the fitted dose curve; in most records, active means well fitted curve in the direction sought with a large enough effect; inconclusive means small, poorly fitted or top-dose-only effect, or another doubt; inactive means no such curve, though single readings can be large; an effect the other way counts as inactive or inconclusive. Unless noted, on the % scale 0 is the no-effect control and ±100 the full control effect; potency means the concentration at half of the fitted maximal effect.

SMILES	TbPYK inhibitor	AMA1 RON2 block	LmPK inhibitor	RE007 growth inh
Cc1ccc(/C(N)=N/OC(=O)c2ccc(F)cc2)cc1	6%	0%	-2%	-28%
Cc1ccc(C)c(N=Nc2nc3ccccc3n2C)c1	3%	11µM*	?	?
CC(=O)ON=C1C=CC(=C(C#N)c2ccccc2)C=C1	?	28µM*	nt	4µM*
Cc1cccc(N2C(=O)C=CC2=O)c1	?	4%	nt	8.9µM*
COc1ccc2nc(/N=C/c3c(C)[nH]n(-c4ccc(C)cc4)c3=O)sc2c1	-23%	1%	13µM*	?
COc1ccccc1-n1c(C)cc(/C=C2/C(=N)N3C(=NC2=O)SN=C3S(C)(=O)=O)c1C	-9%	-4%	-3%[11.5 µM]	2%
N#Cc1c(NC(=O)CCC(=O)O)sc2c1CCCC2	-8%	4%	4%	-6%
O=C1C(=O)c2ccccc2-c2ccccc21	0%	-20%	-5%	?
O=c1c2ccccc2cnn1-c1ccc2ccccc2c1	-2%	8%	-29%	-28%
CS(=O)(=O)c1ccc(N)c(SSc2cc(S(C)(=O)=O)ccc2N)c1	3.5µM*	-2%	nt	7%
Oc1cc2c(cc1O)[C@H]1c3ccc(O)c(O)c3OC[C@@]1(O)C2	5.6µM*	32µM*	nt	-27%
CCOc1ccccc1NC(=O)Nc1ccc(OC)nc1	-2%	0%	1%	4%
O=S(=O)(NCCc1nc2ccccc2[nH]1)c1ccccc1	-8%	27%	nt	4%
COc1ccc(N2CCN(C(=O)c3oc4ccccc4c3C)CC2)cc1	-1%	14µM*	-5%	-12%
COc1ccc(-c2nc3ccccc3s2)cc1O	-19%	12%	16µM*	?
O=S(=O)(c1ccc(Cl)s1)N1CCN(c2ncccn2)CC1	1%	-1%	5%	12%
Cc1cccc(C(=O)n2c(=S)nc3cc(C)ccn32)c1	-6%	?	11µM*	-13%
COCc1n[nH]c(=S)n1-c1ccccc1	?	-2%	0%	7%
Cc1ccc(-c2cc(C(=O)Nc3cccc(S(=O)(=O)N(C)C)c3)c3ccccc3n2)o1	?	-15%	2%	-11%
Cc1ccc(NC(=O)/C=C\C(=O)O)c([N+](=O)[O-])c1	3%	-13%	-1%	-16%
CCc1sc(C(=O)N2CCc3ccccc32)cc1C	-10%	-2%	25µM*	-25%
Oc1ccc(Nc2ccc3ccccc3c2)cc1	-16%	14µM*	nt	?
O=c1c2ccccc2sn1-c1ccc(Cl)cc1	32µM*	10%	nt	8.9µM*
O=[N+]([O-])c1cnc(Sc2ccncn2)s1	-1%	33%	4%	1µM*
N#Cc1cc(-c2ccccc2)nn1-c1ccccc1	14µM*	12%	25µM*	-20%
SMILES	TbPYK inhibitor	AMA1 RON2 block	LmPK inhibitor	RE007 growth inh
COc1ccc(C2COc3cc(O)ccc3C2)c(OC)c1O (stereo not given)	-15%	?	nt	6%
O=C(CSc1nc2[nH]ncc2c(=O)n1-c1ccccc1Br)NCc1ccccc1Cl	-5%	36%	1%	-1%
CC1(C)CC(=O)C(C=Nc2ccccc2Sc2ccccc2)=C(O)C1	-6%	12%	4%	20µM*
CCN(CCCl)c1cc(CN(C)C)cc(NC(=O)c2ccc(C(=O)Nc3cc(CN(C)C)cc(N(CC)CCCl)c3)cc2)c1	-2%	25µM*	nt	23%
COC(=O)c1ccc(CCc2cc(O)ccc2O)cc1	?	-3%	nt	11µM*
CCN(CC)c1ccc(NC(=O)c2cnn(CC)c2)cc1	-18%	-19%	-7%	-5%
O=C(CCc1nc(-c2ccc(F)cc2)no1)NCc1ccccc1CN1CCOCC1	-1%	2%	nt	-4%
CC(OC(=O)CNC(=O)c1ccco1)C(=O)N(C)c1ccccc1 (stereo not given)	-6%	-7%	1%	2%
CCOc1ccc(CNc2ccc(N3CCOCC3)c(C(=O)O)c2)cc1	-1%	-1%	-3%	4%
O=[N+]([O-])c1cccc(C=NN2CCCCCC2)c1	-6%	18µM*	nt	3%
CC1(C)CC(=O)C(C=Nc2ccccc2C(=O)O)=C(O)C1	1%	18%	2%	11%
